Source: PubChem BioAssay
Most compounds without a hit are left out; they make up all but 1.7% or so of the library.
Myeloid diff 2 – promotes myeloid progenitor differentiation; ER-HoxA9 myeloid progenitors, lysozyme-GFP differentiation, flow cytometry; calls only at 10 µM; 360,000 tested, 1% active; AID 624256;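 active = normalized GFP-positive differentiation at or above the plate's own cutoff, the solvent-only control mean plus 3 SD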;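 note: cells exposed to compound for four days before flow analysis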
TLR9-MyD88 block – TLR9-MyD88 interaction inhibition; Q9NR96+Q99836; 340,000 tested, 0.21% active; AID 504734; CHO BLA complementation TLR9-MyD88, CCF4 FRET ratio; inhibition, % at 4.98 µM;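 active = inhibition above the mean over all tested compounds plus 3 SD, cut at about 21% in these data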;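 note: 0% = DMSO only wells and 100% = clavulanate BLA inhibitor control wells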
NOD2-RIPK2 inh – inhibitors of human NOD2-RIPK2 interaction. O43353. CHO BLA complementation NOD2-RIPK2, CCF4 ratio. inhibition, % at 4.98 µM. 360,000 tested, 0.38% active; in the data active = inhibition above about 21%;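 note: 0% = vehicle only and 100% = reference blocker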
TLR4 MyD88 comp – inhibitors of human TLR4-MyD88 binding; O00206+Q99836; HeLa CL3-4 TLR4/MyD88 BLA complementation, FRET ratio; inhibition, % at 8.4 µM; 200,000 tested, 0.18% active; in the data active = inhibition above about 25%;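 note: 0% = vehicle and 100% = reference inhibitor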
Target sequence (O00206 whole entry, looked up): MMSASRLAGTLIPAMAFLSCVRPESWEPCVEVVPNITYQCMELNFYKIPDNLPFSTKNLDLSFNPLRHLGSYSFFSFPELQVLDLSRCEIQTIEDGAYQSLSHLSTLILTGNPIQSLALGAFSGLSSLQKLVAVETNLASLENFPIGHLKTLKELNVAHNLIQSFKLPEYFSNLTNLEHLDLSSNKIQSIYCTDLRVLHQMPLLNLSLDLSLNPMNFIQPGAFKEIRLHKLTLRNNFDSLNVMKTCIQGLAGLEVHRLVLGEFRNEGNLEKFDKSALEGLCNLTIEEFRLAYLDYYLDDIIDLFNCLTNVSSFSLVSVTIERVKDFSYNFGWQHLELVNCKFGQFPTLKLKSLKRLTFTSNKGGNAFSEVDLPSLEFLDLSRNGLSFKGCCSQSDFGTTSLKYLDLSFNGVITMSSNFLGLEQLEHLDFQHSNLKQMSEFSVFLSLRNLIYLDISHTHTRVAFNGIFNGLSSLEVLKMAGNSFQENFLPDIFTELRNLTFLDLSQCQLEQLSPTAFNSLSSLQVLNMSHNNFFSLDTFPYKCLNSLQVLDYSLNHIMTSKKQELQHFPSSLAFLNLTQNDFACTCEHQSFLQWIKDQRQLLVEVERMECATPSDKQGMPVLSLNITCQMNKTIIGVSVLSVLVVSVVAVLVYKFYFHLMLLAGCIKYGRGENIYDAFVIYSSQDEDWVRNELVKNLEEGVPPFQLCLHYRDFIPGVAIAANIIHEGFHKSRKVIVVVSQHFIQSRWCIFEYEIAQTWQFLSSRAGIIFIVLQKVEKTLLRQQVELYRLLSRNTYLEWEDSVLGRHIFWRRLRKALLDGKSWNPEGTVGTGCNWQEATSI
Target sequence (Q99836 whole entry, looked up): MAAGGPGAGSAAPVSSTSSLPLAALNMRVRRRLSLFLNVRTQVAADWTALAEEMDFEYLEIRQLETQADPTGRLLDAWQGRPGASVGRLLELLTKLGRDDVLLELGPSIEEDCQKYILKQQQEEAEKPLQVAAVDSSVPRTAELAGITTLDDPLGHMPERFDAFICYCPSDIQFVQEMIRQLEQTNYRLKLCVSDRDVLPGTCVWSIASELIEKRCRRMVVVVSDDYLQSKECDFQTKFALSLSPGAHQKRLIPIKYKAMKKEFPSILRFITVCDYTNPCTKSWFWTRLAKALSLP
ABCB6 inh MLPCN – blocks the human ABCB6 transporter | Q9NP58 | K562-ABCB6 porphyrin accumulation, flow cytometry, 1 h; stronger effect = lower value | fluorescence ratio to DMSO, % at 10 µM | 360,000 tested, 0.19% active;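 active = fluorescence ratio to DMSO below 75%, the collection mean minus 3 SD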;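 note: signal is porphyrin accumulated inside mitochondria; 100% equals median channel fluorescence of DMSO control wells; lower ratio means ABCB6 inhibition with less porphyrin fluorescence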
Myeloid diff – compounds promoting myeloid differentiation; ER-HoxA9 myeloid progenitors, GFP/Mac1 double-positive flow; 2,300 tested, 2% active; AID 651706; calls only; shares compounds with Myeloid diff 2;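 active = share of green or green-and-red cells above 9 and 9% in run 1 or 4 and 3% in run 2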
GFP autofluor – counter-screen for myeloid differentiation promoters: compound fluorescence; ER-HoxA9 myeloid progenitors, no estrogen, GFP autofluorescence flow cytometry; vehicle wells 0%, positive control 100%; 2,300 tested, 7.4% active; fluorescence response, % (no concentration beside the values); shares compounds with Myeloid diff 2;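 active = over 5% cells positive for green fluorescent reporter, or over 2% positive for both it and APC stain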;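 note: range taken on the double positive population between DMSO and positive control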
Active calls of the source: *.

For O=c1[nH]c(CN2CCN(c3ccccc3)CC2)nc2scc(-c3ccccc3)c12 the results were Myeloid diff 2 active, TLR9-MyD88 block 12, NOD2-RIPK2 inh -1, TLR4 MyD88 comp -2, ABCB6 inh MLPCN 112, Myeloid diff inactive and GFP autofluor 0.
Cn1c(=O)[nH]c(=O)c2c1nc(Br)n2Cc1cccc(Br)c1 was read as Myeloid diff 2 inactive, TLR9-MyD88 block 9, NOD2-RIPK2 inh -3, ABCB6 inh MLPCN 99, Myeloid diff inactive and GFP autofluor 0.
Cc1ccc(-c2cnc(C(O)c3ccc(Cl)c(Cl)c3)[nH]2)cc1 (centres undefined) was read as Myeloid diff 2 inactive, NOD2-RIPK2 inh -6 and ABCB6 inh MLPCN 95.
For CC1Nc2ncnc(N3CCOCC3)c2N(Cc2ccccc2)C1=O (centres undefined) the results were Myeloid diff 2 inactive, TLR9-MyD88 block 0, NOD2-RIPK2 inh 2, ABCB6 inh MLPCN 101, Myeloid diff inactive and GFP autofluor 0.
Cn1c(=O)c2cc(NC(=O)CCc3ccc(O)cc3)ccc2n1Cc1cccc(C(F)(F)F)c1 was read as Myeloid diff 2 active, NOD2-RIPK2 inh -7, ABCB6 inh MLPCN 90, Myeloid diff inactive and GFP autofluor 1.
`COc1ccc(CC(=O)NC2CCN(CC(=O)N3CCCc4ccccc43)CC2)cc1OC` gave Myeloid diff 2 inactive, TLR9-MyD88 block -10, NOD2-RIPK2 inh -8, TLR4 MyD88 comp 11, ABCB6 inh MLPCN 86, Myeloid diff inactive and GFP autofluor 0.
`CC1(C(=O)NS(=O)(=O)c2ccc(F)cc2F)CCN1C(=O)Cc1cc(F)ccc1F` (centres undefined) gave Myeloid diff 2 inactive, NOD2-RIPK2 inh -9 and ABCB6 inh MLPCN 86.
O=C(Oc1ccc2c(c1)O/C(=C\c1ccncc1)C2=O)c1cccs1 was read as Myeloid diff 2 inactive, NOD2-RIPK2 inh 8 and ABCB6 inh MLPCN 95.
`N#C/C(C(N)=O)=c1/ccc2c(c1)N1C3=C(CCCC3)CC3CCCCC31N=2` (centres undefined) gave TLR4 MyD88 comp -1.
Screening Cc1ccc(S(=O)(=O)N(C)Cc2cc3ccccc3[nH]c2=O)cc1 returned Myeloid diff 2 inactive, TLR9-MyD88 block 5, NOD2-RIPK2 inh -14, TLR4 MyD88 comp -1, ABCB6 inh MLPCN 98, Myeloid diff inactive and GFP autofluor 0.
`COc1ccc(C(=O)Nc2ccccc2C(=O)NCCN2CCOCC2)cc1` gave Myeloid diff 2 inactive, TLR9-MyD88 block -16, NOD2-RIPK2 inh 0, TLR4 MyD88 comp -1 and ABCB6 inh MLPCN 101.
For COc1ccc(NC(=O)c2cncn2-c2ccccc2)cc1 the results were Myeloid diff 2 inactive, TLR9-MyD88 block 1, NOD2-RIPK2 inh -14 and ABCB6 inh MLPCN 101.
For Cc1cccc(N2C(=O)c3cccc4c(N5CCCCC5)c([N+](=O)[O-])cc(c34)C2=O)c1C the results were Myeloid diff 2 inactive, TLR9-MyD88 block 2, NOD2-RIPK2 inh -4, TLR4 MyD88 comp 6 and ABCB6 inh MLPCN 103.
Screening CCOC(=O)c1ccccc1NS(=O)(=O)c1ccccc1F returned Myeloid diff 2 active, TLR9-MyD88 block -11, NOD2-RIPK2 inh -9, TLR4 MyD88 comp -11, ABCB6 inh MLPCN 109, Myeloid diff inactive and GFP autofluor 1.
`CC(C)Nc1nc(NC(C)C)nc(NS(=O)(=O)c2ccc(N)cc2)n1` gave Myeloid diff 2 inactive, TLR9-MyD88 block -5, NOD2-RIPK2 inh 2, TLR4 MyD88 comp -2 and ABCB6 inh MLPCN 88.
Cc1cc(C)c(C#N)c(SCC(O)CS(=O)(=O)Cc2ccccc2)n1 (centres undefined) was read as Myeloid diff 2 inactive, TLR9-MyD88 block -2, NOD2-RIPK2 inh -8, TLR4 MyD88 comp -3, ABCB6 inh MLPCN 102, Myeloid diff inactive and GFP autofluor 0.
Screening CCn1cc(C(=O)N2CCN(c3ccc([N+](=O)[O-])cc3)CC2)c(=O)c2ccc(C)nc21 returned Myeloid diff 2 active, TLR9-MyD88 block 1, NOD2-RIPK2 inh -8, TLR4 MyD88 comp 3, ABCB6 inh MLPCN 101, Myeloid diff inactive and GFP autofluor 0.
COc1ccc(C)c2sc(N(CCN(C)C)C(=O)/C=C/c3cccs3)nc12 was read as Myeloid diff 2 inactive, TLR9-MyD88 block 2, NOD2-RIPK2 inh 13 and ABCB6 inh MLPCN 89.
For COc1ccc(CN2C(=O)C(C)Nc3ncnc(N4CCOCC4)c32)cc1 (centres undefined) the results were Myeloid diff 2 inactive, TLR9-MyD88 block 0, NOD2-RIPK2 inh 2 and ABCB6 inh MLPCN 97.
For COc1ccc(O)c(-c2cc(-c3ccc(F)cc3)n[nH]2)c1 the results were Myeloid diff 2 inactive, TLR9-MyD88 block 1, NOD2-RIPK2 inh 9 and ABCB6 inh MLPCN 90.
For CC1(C)CC(=O)C=C(Nc2cccc(F)c2)C1 the results were Myeloid diff 2 inactive, TLR9-MyD88 block 9, NOD2-RIPK2 inh 3 and ABCB6 inh MLPCN 96.
Screening CNC(=S)N1N=C(c2ccc(Br)cc2)CC1c1ccc(Br)cc1 (centres undefined) returned Myeloid diff 2 inactive, TLR9-MyD88 block 5, NOD2-RIPK2 inh -5, TLR4 MyD88 comp -9 and ABCB6 inh MLPCN 101.
`Cc1cc(C(=O)N2CCCC(C)(C(=O)NS(=O)(=O)C3CC3)C2)n(C(C)(C)C)n1` (centres undefined) gave Myeloid diff 2 inactive, NOD2-RIPK2 inh -4 and ABCB6 inh MLPCN 109.
`CCOc1ccc(C(=O)Nc2cccc(C(=O)O)c2)cc1Cl` gave Myeloid diff 2 inactive, TLR9-MyD88 block -15, NOD2-RIPK2 inh -4, TLR4 MyD88 comp 0 and ABCB6 inh MLPCN 101.
Cc1cc(NC(=O)C(C)Sc2nnc(NCc3ccco3)s2)no1 (centres undefined) was read as Myeloid diff 2 active, TLR9-MyD88 block 4, NOD2-RIPK2 inh 7, ABCB6 inh MLPCN 104, Myeloid diff inactive and GFP autofluor 0.
For CC(=O)Nc1ccc(-c2ccnc3c2CC(C)(C(=O)NCc2ccncc2)O3)cc1 (centres undefined) the results were Myeloid diff 2 inactive, NOD2-RIPK2 inh -2 and ABCB6 inh MLPCN 96.
Screening COCc1cc(=O)[nH]c(Nc2nc3ccc(C)cc3o2)n1 returned Myeloid diff 2 inactive, TLR9-MyD88 block -5, NOD2-RIPK2 inh -7, TLR4 MyD88 comp 7, ABCB6 inh MLPCN 101, Myeloid diff inactive and GFP autofluor 4.
